Data as given in PubChem BioAssay (Tox21).
“And” between values parts separate entries of the source, which are not always exact repeats. Equal entries are not always repeated. Results filed as inconclusive are left out. More than one record can exist for a structure, and the calls need not agree. The source made the active and inactive calls. Unless noted, the call rests on the fitted dose curve.

Key:
[1] = target: Gonadotropin-releasing hormone receptor (Homo sapiens) (UniProt P30968); assay: Human gonadotropin-releasing hormone receptor (GnRHR) small molecule agonists, calcium flux assay in GnRHR-HEK293 cells (AID 1920063); further: nearly all actives have a fitted effect of over 35% in size
Gonadotropin-releasing hormone receptor (Homo sapiens), sequence (P30968 whole entry, looked up): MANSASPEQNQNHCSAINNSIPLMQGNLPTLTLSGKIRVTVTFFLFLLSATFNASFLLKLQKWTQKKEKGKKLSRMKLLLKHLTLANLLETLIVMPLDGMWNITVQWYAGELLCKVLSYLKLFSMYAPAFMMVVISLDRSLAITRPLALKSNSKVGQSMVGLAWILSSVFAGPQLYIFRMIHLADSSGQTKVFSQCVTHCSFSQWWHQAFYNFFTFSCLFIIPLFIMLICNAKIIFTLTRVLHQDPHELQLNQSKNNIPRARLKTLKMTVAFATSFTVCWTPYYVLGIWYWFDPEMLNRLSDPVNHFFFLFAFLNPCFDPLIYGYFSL
In short: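 We seeded human GnRHR-expressing HEK293 cells for 18 hours, loaded them with calcium dye for an hour at 37 C, added test compounds, and recorded fluorescence intensity kinetically for three minutes.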

[2] = target: KiSS-1 receptor (Homo sapiens) (UniProt Q969F8); assay: Human kisspeptin (KISS1R) small molecule agonists, calcium flux assay in KISS1R-HEK293 cells (AID 1920064; active means well fitted activation curve with a large enough effect in the repeat runs)
KiSS-1 receptor (Homo sapiens), sequence (Q969F8 whole entry, looked up): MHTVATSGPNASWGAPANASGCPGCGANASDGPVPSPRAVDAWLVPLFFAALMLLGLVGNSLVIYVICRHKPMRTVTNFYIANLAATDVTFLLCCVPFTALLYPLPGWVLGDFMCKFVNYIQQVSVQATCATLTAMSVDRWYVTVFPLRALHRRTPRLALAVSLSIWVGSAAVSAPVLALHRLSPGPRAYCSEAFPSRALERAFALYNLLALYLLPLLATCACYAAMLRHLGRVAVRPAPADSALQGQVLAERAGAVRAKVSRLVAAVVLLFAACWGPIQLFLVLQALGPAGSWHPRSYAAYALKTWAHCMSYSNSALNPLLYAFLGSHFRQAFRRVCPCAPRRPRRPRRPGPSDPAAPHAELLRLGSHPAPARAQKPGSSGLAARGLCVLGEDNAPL
In short: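 Kinetic calcium assay, 1 s sampling over 3 min at Ex/Em 480/540, in HEK293 cells engineered with human KISS1R; compounds delivered in DMSO after 1 h dye loading.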

[3] = p53 small molecule agonists, cell-based qHTS assay with human liver microsomes: qHTS cell viability counter screen (AID 1963579); further: nearly all actives have a fitted effect of over 45% in size; further: potency means the concentration at half of the fitted maximal effect
In short: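 Seed p53RE-bla cells at 4,000 per well; incubate 5 h at 37 C; add compound, human liver microsomes and NADPH; incubate 16 h at 37 C; add CellTiter-Glo; after 30 min at room temperature, read luminescence.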

[4] = p53 small molecule agonists, cell-based qHTS assay with rat liver microsomes: qHTS cell viability counter screen (AID 1963580); further: nearly all actives have a fitted effect of over 45% in size
In short: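 HCT-116 p53RE-bla, 4,000 cells/well, 5 h pre-incubation; cpd + rat liver microsomes 0.5 mg/mL + NADPH 0.5 mg/mL (final); 16 h, 37 C; CellTiter-Glo, 30 min RT; luminescence.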

[5] = p53 small molecule agonists, cell-based qHTS assay: qHTS cell viability counter screen (AID 1963581); further: nearly all actives have a fitted effect of over 45% in size
In short: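 Following 5 h attachment, HCT-116 p53RE-bla cells took up compound for 16 h at 37 C; the reporter was read with B/G FRET substrate (2 h RT), and viability then via CellTiter-Glo ATP luminescence.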

[6] = target: 5-hydroxytryptamine receptor 2A (Homo sapiens) (UniProt P28223); assay: 5-hydroxytryptamine receptor 2A (HTR2A) small molecule antagonists, cell-based qHTS assay (AID 1963586); further: nearly all actives have a fitted effect of over 45% in size; further: potency means the concentration at half of the fitted maximal effect
5-hydroxytryptamine receptor 2A (Homo sapiens), sequence (P28223 whole entry, looked up): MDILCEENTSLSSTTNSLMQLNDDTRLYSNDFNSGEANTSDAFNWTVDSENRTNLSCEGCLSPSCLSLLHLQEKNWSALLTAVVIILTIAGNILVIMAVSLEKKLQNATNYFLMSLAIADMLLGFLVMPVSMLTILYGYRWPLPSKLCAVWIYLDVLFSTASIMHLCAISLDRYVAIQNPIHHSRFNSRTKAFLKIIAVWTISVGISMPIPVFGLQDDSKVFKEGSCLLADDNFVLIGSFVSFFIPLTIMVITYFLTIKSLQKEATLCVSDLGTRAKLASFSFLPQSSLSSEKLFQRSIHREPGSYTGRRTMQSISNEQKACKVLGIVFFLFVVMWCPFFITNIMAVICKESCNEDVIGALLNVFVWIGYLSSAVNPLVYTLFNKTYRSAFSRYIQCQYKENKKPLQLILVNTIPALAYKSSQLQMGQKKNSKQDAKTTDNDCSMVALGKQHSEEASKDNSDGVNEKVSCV
In short: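 Antagonist-mode intracellular calcium assay: DOI (4 nM) added after 5 min compound pre-incubation at room temperature to dye-loaded HTR2A-CHO cells. Fluorescence followed for 3 min, sampled every second.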

[7] = target: 5-hydroxytryptamine receptor 2A (Homo sapiens) (UniProt P28223); assay: 5-hydroxytryptamine receptor 2A (HTR2A) small molecule agonists, cell-based qHTS assay (AID 1963587); further: nearly all actives have a fitted effect of over 30% in size
In short: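 Kinetic calcium-flux fluorescence (2 min, 1 sec intervals) after compound addition in agonist mode. HTR2A-CHO cells were cultured 18 h, then dye-loaded 1 h at 37 C.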

[8] = target: Muscarinic acetylcholine receptor M1 (Homo sapiens) (UniProt P11229); assay: Cholinergic receptor muscarinic 1 (CHRM1) small molecule antagonists, cell-based qHTS assay (AID 1963588); further: nearly all actives have a fitted effect of over 40% in size
Muscarinic acetylcholine receptor M1 (Homo sapiens), sequence (P11229 whole entry, looked up): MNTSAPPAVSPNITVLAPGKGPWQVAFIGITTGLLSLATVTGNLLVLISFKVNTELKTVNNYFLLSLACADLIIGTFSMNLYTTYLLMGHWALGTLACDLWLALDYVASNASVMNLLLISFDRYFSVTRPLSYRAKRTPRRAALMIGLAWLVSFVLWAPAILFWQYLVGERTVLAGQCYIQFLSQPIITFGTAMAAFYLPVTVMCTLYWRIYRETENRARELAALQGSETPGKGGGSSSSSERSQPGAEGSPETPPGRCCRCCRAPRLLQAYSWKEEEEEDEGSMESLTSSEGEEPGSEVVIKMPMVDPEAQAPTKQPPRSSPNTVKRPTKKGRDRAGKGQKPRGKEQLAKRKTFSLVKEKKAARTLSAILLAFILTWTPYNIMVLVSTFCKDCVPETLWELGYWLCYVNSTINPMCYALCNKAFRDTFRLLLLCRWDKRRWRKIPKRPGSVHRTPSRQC
In short: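 CHRM1-CHO calcium-flux assay, antagonist mode. Cells were seeded 18 h, dye-loaded 1 h at 37 C and given compound for 5 min at RT, then acetylcholine was added at 50nM. FDSS fluorescence was read 3 min; 15 concentrations, three runs.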

[9] = target: Muscarinic acetylcholine receptor M1 (Homo sapiens) (UniProt P11229); assay: Cholinergic receptor muscarinic 1 (CHRM1) small molecule agonists, cell-based qHTS assay (AID 1963589); further: nearly all actives have a fitted effect of over 35% in size
In short: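 Measures agonist-induced intracellular calcium rise. Stable human CHRM1 CHO line, 1 h dye load at 37 C, compounds from DMSO, kinetic fluorescence read.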

[10] = cAMP Responsive Elements (CRE) small molecule agonists, cell-based qHTS assay (AID 1963590)
In short: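 A CRE-responsive beta-lactamase reporter in HEK 293T cells was used. Treatment ran 3 h at 37 C; detection used LiveBLAzer B/G FRET substrate for 2 h at room temperature.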

[11] = cAMP Responsive Elements (CRE) small molecule antagonists, cell-based qHTS assay (AID 1963591; active means well fitted inhibition curve with a large enough effect in the signal ratio in the repeat runs, not every such curve was filed as active; the % refers to the signal ratio)
In short: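 HEK293T cells carrying a CRE-driven beta-lactamase reporter receive compound and NKH477 (0.25 uM final) for 3 h. Fluorescence from LiveBLAzer B/G FRET substrate is read after 2 h at room temperature.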

[12] = target: Beta-2 adrenergic receptor (Homo sapiens) (UniProt P07550); assay: Adrenergic beta2 receptor (ADRB2) small molecule antagonists, cell-based qHTS assay (AID 1963592); further: nearly all actives have a fitted effect of over 50% in size; further: potency means the concentration at half of the fitted maximal effect; on activity change, negative = inhibition: series mostly up to about 92 µM
Beta-2 adrenergic receptor (Homo sapiens), sequence (P07550 whole entry, looked up): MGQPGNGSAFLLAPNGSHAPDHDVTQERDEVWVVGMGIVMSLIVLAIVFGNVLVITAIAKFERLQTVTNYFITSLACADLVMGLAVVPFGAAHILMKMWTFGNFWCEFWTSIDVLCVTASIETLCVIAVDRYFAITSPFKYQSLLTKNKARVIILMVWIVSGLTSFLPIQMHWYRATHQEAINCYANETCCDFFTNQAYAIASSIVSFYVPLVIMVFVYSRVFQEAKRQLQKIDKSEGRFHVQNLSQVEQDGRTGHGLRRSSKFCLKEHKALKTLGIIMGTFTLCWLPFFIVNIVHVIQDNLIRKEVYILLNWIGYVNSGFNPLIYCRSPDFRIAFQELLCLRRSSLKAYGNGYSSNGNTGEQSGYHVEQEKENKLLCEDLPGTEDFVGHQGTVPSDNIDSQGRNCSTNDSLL
In short: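 Cells (CHO, stable ADRB2 overexpression) incubated 18-20hr at 37C; compounds added from DMSO; agonist mix (1nM isoproterenol, 100uM IBMX, 25uM Ro-20-1724) added; 0.5hr RT; d2-cAMP and anti-cAMP-cryptate added; 1hr RT; 665/615 nm read.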

[13] = target: Beta-2 adrenergic receptor (Homo sapiens) (UniProt P07550); assay: Adrenergic beta2 receptor (ADRB2) small molecule agonists, cell-based qHTS assay (AID 1963593);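 further: CHO cells stably overexpressing human ADRB2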
In short: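 CHO cells stably over-expressing ADRB2 were plated overnight at 37C, then dosed with compounds plus a stimulation mix containing 100uM IBMX and 25uM Ro-20-1724 for 0.5hr at room temperature. cAMP was measured by HTRF competition, 1hr.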

[14] = target: D(2) dopamine receptor (Homo sapiens) (UniProt P14416); assay: Dopamine D2 receptor (DRD2) small molecule agonists, cell-based qHTS assay (AID 1963594); further: nearly all actives have a fitted effect of over 35% in size; further: potency means the concentration at half of the fitted maximal effect
D(2) dopamine receptor (Homo sapiens), sequence (P14416 whole entry, looked up): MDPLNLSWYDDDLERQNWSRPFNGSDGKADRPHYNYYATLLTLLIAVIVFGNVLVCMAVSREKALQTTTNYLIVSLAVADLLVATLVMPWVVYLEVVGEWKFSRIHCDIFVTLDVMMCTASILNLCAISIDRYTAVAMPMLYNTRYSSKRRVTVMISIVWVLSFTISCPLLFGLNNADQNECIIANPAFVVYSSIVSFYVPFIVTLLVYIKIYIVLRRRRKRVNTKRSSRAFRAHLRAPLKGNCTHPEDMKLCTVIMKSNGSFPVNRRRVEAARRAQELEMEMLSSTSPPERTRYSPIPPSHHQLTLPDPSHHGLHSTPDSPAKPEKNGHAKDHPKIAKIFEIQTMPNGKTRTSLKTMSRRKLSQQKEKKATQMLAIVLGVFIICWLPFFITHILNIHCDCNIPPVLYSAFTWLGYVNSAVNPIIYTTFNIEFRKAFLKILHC
In short: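 cAMP accumulation in DRD2-HEK293 cells measured by HTRF after 1 h detection; compounds added 10 min before NKH477 (200nM […]) forskolin-analogue stimulation, 30 min at room temperature, with Ro20-1724 present at 0.1 mM final.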

[15] = target: D(2) dopamine receptor (Homo sapiens) (UniProt P14416); assay: Dopamine D2 receptor (DRD2) small molecule antagonists, cell-based qHTS assay (AID 1963595; active means well fitted inhibition curve with a large enough effect in the signal ratio in the repeat runs, with a control signal flat; the % refers to the signal ratio; further: potency means the concentration at half of the fitted maximal effect)
In short: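 Cells were plated and grown for 24 h at 37 °C. Ro20-1724 (0.1 mM final) went in first, then compound for 10 min. NKH477 (200 nM) with quinpirole (12 nM) followed for 30 min at RT, then HTRF detection reagents for 1 h.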

[16] = G protein-coupled receptor (GPCR) small molecule agonists, calcium flux assay: HEK293 wild type cell line counter screen (AID 1920065)
In short: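 Calcium-sensitive dye, loaded 1 h at 37 C into cells cultured 18 h, reports compound-evoked calcium release as fluorescence (Ex/Em 480/540), measured over 3 min. Agonist mode; 15-point titrations, triplicate.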

[17] = p53 small molecule agonists, cell-based qHTS assay (AID 1963582; active means well fitted activation curve with a large enough effect in the signal ratio in the repeat runs, not every such curve was filed as active; the % refers to the signal ratio)
In short: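 In this cell-based concentration-response screen, a p53 response element drives beta-lactamase; cells received DMSO-borne compounds after 5 h culture and were incubated a further 16 h before FRET substrate development.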

[18] = p53 small molecule agonists, cell-based qHTS assay with human liver microsomes (AID 1963577)
In short: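 Cells carrying a p53-responsive bla reporter were rested 5 h (37 C, 5% CO2) before compound transfer. Human liver microsomes plus NADPH, 0.5 mg/mL final apiece, supplied metabolism during the 16 h 37 C exposure.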

[19] = p53 small molecule agonists, cell-based qHTS assay with rat liver microsomes (AID 1963578)
In short: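 Fluorescence from a beta-lactamase reporter under a p53 response element was measured after cells had been incubated 16 h at 37 C with test compound and rat liver microsomes plus NADPH (0.5 mg/mL final each).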
On the % scale 0 is the no-effect control and ±100 the full control effect.

C[C@@H]1C[C@H]2[C@@H]3C[C@H](F)C4=CC(=O)C=C[C@]4(C)[C@@]3(F)[C@@H](O)C[C@]2(C)[C@@]1(O)C(=O)CO
inactive: Potency [1] | Potency [2] | Potency [3] | Potency [4] | Potency [5] | Potency [6] | Potency [7] | Potency [8] | Potency [9] | Potency [10] | Potency [11] | Potency [12] | Potency [13] | Potency [14] | Potency [15]

Cc1cnc(C(=O)NCCc2ccc(S(=O)(=O)NC(=O)NC3CCCCC3)cc2)cn1
inactive: Potency [1] | Potency [2] | Potency [16] | Potency [5] | Potency [17] | Potency [11] | Potency [15]

O=C1CN(/N=C/c2ccc([N+](=O)[O-])o2)C(=O)N1
inactive: Potency [1] | Potency [2] | Potency [16] | Potency [5] | Potency [12] | Potency [13] | Potency [15]
inactive and 68.6 µM (active): Potency [14]

CN(C)C(=N)N=C(N)N
inactive: Potency [1] | Potency [2] | Potency [16] | Potency [17] | Potency [10] | Potency [11] | Potency [13] | Potency [15]

CN(C)CCOC(c1ccccc1)c1ccccc1 (tested in a mixture with another compound)
inactive: Potency [1] | Potency [2] | Potency [16] | Potency [10] | Potency [14] | Potency [15]

CNCCCN1c2ccccc2CCc2ccccc21
inactive: Potency [1] | Potency [2] | Potency [16] | Potency [10] | Potency [11]

Cc1ccccc1
inactive: Potency [1] | Potency [2] | Potency [16] | Potency [6] | Potency [7] | Potency [8] | Potency [9] | Potency [10] | Potency [11] | Potency [12] | Potency [14] | Potency [15]

Cc1c(-c2ccc(O)cc2)n(Cc2ccc(OCCN3CCCCCC3)cc2)c2ccc(O)cc12
inactive: Potency [1] | Potency [2] | Potency [16] | Potency [7] | Potency [9] | Potency [12]

CCCCc1oc2ccccc2c1C(=O)c1cc(I)c(OCCN(CC)CC)c(I)c1
inactive: Potency [1] | Potency [2] | Potency [5] | Potency [17] | Potency [12] | Potency [13]

OCC(O)CO
inactive: Potency [1] | Potency [2] | Potency [16] | Potency [6] | Potency [7] | Potency [8] | Potency [9] | Potency [10] | Potency [11] | Potency [12] | Potency [13] | Potency [14] | Potency [15]

CC(C)n1c(/C=C/[C@@H](O)C[C@@H](O)CC(=O)O)c(-c2ccc(F)cc2)c2ccccc21
inactive: Potency [1] | Potency [2] | Potency [16] | Potency [5] | Potency [10] | Potency [12] | Potency [13] | Potency [14] | Potency [15]

CN1[C@@H]2CC[C@H]1CC(OC(=O)C(CO)c1ccccc1)C2 (some centres undefined)
inactive: Potency [1] | Potency [2] | Potency [16] | Potency [10] | Potency [11] | Potency [12] | Potency [14] | Potency [15]

Nc1nc2ccc([N+](=O)[O-])cc2s1
active: Potency [3] 28.9 µM | Potency [6] 3.75 µM
inactive: Potency [1] | Potency [2] | Potency [5] | Potency [7] | Potency [9] | Potency [12]

N[C@@H](Cc1ccc(O)cc1)C(=O)O
inactive: activity change [1] -0.862% [at 5.22 µM, stronger effect = higher value] | activation [2] 0.301% [at 6.97 µM] | activation [16] 1.73% [at 5.23 µM] | activity change, negative = cytotoxicity [5] 14.2% [at 5.99 µM] | activity, negative = inhibition [6] 17.7% [at 5.62 µM] | activation [7] 0.614% [at 7.02 µM] | activity, negative = inhibition [8] -1.5% [at 5.58 µM] | activation [10] -0.513% [at 8.39 µM] | activity change, negative = inhibition [11] 0.559% [at 8.39 µM] | activity change, negative = inhibition [12] -0.134% [at 8.39 µM] | activation [13] 15.9% [at 8.39 µM] | activity change, negative = inhibition [15] 0.318% [at 8.38 µM]

CN(C)CCCN1c2ccccc2CCc2ccccc21
active: Potency [12] 29.8 µM
inactive: Potency [1] | Potency [2] | Potency [16] | Potency [7] | Potency [9] | Potency [10] | Potency [11] | Potency [14] | Potency [15]

CN1[C@@H]2CC(OC(=O)[C@H](CO)c3ccccc3)C[C@H]1[C@@H]1O[C@@H]12 (some centres undefined)
inactive: Potency [1] | Potency [2] | Potency [5] | Potency [17] | Potency [6] | Potency [7] | Potency [8] | Potency [9] | Potency [12] | Potency [13] | Potency [14] | Potency [15]

CN1CCN(C2=Nc3cc(Cl)ccc3Nc3ccccc32)CC1
inactive: Potency [1] | Potency [2] | Potency [16] | Potency [5] | Potency [10] | Potency [11] | Potency [12]

CC(C)c1c(C(=O)Nc2ccccc2)c(-c2ccccc2)c(-c2ccc(F)cc2)n1CC[C@@H](O)C[C@@H](O)CC(=O)O
inactive: Potency [1] | Potency [2] | Potency [16] | Potency [5] | Potency [12] | Potency [14] | Potency [15]

COC(=O)C1=C(C)NC(C)=C(C(=O)OC)C1c1ccccc1[N+](=O)[O-]
inactive: Potency [1] | Potency [2] | Potency [16] | Potency [17] | Potency [10] | Potency [12] | Potency [14]
68.7 µM (active) and inactive: Potency [15]

Cc1cc2c(cc1C(F)(F)F)N(C(=O)Nc1ccc(Oc3cccnc3C)nc1)CC2
inactive: Potency [1] | Potency [2] | Potency [18] | Potency [19] | Potency [3] | Potency [4] | Potency [5] | Potency [7] | Potency [9] | Potency [14]
active: Potency [15] 6.2 µM

CS(=O)(=O)c1ccc([C@@H](O)[C@@H](CF)NC(=O)C(Cl)Cl)cc1
inactive: Potency [1] | Potency [2] | Potency [17] | Potency [6] | Potency [7] | Potency [8] | Potency [9] | Potency [10] | Potency [11] | Potency [12] | Potency [13] | Potency [14] | Potency [15]

CC(=O)Nc1ccc(O)cc1
inactive: Potency [1] | Potency [2] | Potency [16] | Potency [10] | Potency [11] | Potency [12] | Potency [14] | Potency [15]
